Test results: the supplement of paper PMC12645437, “Orthogonal IMiD-Degron Pairs Induce Selective Protein Degradation in Cells” (ACS Chemical Biology, 2025)
In all, about 8,300 sequences were measured (“log2 fold change of degron read counts, EGFP-low vs EGFP+ sorted cells (limma voom), compound-induced degradation”: median about -1.1, highest 2% from about 3.2 on). The sample as a whole holds a higher share of the highest values than the screen did.

Molecular target: T1, CRBN, Q96SW2
T1 chain: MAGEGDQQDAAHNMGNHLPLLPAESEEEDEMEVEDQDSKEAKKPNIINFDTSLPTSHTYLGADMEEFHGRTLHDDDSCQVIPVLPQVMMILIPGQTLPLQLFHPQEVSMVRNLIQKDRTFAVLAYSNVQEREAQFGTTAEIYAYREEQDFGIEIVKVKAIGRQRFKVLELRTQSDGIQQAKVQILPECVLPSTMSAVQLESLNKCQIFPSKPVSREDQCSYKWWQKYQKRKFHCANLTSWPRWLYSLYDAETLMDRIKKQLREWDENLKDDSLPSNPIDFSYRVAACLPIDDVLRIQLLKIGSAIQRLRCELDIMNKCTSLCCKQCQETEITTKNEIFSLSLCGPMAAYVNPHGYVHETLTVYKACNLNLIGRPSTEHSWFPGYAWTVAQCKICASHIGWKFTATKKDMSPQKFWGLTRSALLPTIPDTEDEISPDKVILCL
Test: log2 fold change of degron read counts, EGFP-low vs EGFP+ sorted cells (limma voom), compound-induced degradation; higher = more compound-induced degradation of the degron-EGFP fusion; degrons are variants of IKZF1/3 zinc finger 2; compound dose not given here
Details: Jurkat, 18 h

[1] = compound: compound 19 (5-tert-butyl-thalidomide)
[2] = compound: compound 22 (5-morpholino-thalidomide)
[3] = compound: compound 33 (diphenyl IMiD analogue)
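Further: pooled lentiviral library of zinc finger degron-EGFP fusions in mCherry-positive Jurkat cells, FACS-sorted after compound exposure, with degron abundance counted by next-generation sequencing.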

B1: 46F_47L_49E_50I_52G_53R_54I_55F_67L_, Q9UKT9 (peptide)
chain: FLCEICGRIFTQKGNLLRHIKL
- log2 fold change of degron read counts [1]: -1.35
- log2 fold change of degron read counts [2]: -1.7
- log2 fold change of degron read counts [3]: -0.45
- log2 fold change of degron read counts (compound: thalidomide): -0.0614

B2: 46F_47R_49N_50Q_52G_53A_54V_55F_67L_, Q9UKT9 (peptide)
chain: FRCNQCGAVFTQKGNLLRHIKL
- log2 fold change of degron read counts [1]: -2.12
- log2 fold change of degron read counts [2]: -2.1
- log2 fold change of degron read counts [3]: -1.19
- log2 fold change of degron read counts (compound: thalidomide): -1.75

B3: 46F_47L_49E_50I_52G_53R_54N_55F_67L_, Q9UKT9 (peptide)
chain: FLCEICGRNFTQKGNLLRHIKL
- log2 fold change of degron read counts [1]: -2.29
- log2 fold change of degron read counts [2]: -2.99
- log2 fold change of degron read counts [3]: -1.84
- log2 fold change of degron read counts (compound: thalidomide): -0.409

B4: 46F_47V_49N_50V_52G_53A_54H_55F_67L_, Q9UKT9 (peptide)
chain: FVCNVCGAHFTQKGNLLRHIKL
- log2 fold change of degron read counts [1]: -1.72
- log2 fold change of degron read counts [2]: -0.867
- log2 fold change of degron read counts [3]: 0.0144
- log2 fold change of degron read counts (compound: thalidomide): -0.327

B5: 46F_47A_49P_50Q_52G_53A_54K_55F_67L_, Q9UKT9 (peptide)
chain: FACPQCGAKFTQKGNLLRHIKL
- log2 fold change of degron read counts [1]: 1.62
- log2 fold change of degron read counts [2]: -1.34
- log2 fold change of degron read counts [3]: -2.13
- log2 fold change of degron read counts (compound: thalidomide): -1.03

B6: 46F_47E_49P_50I_52G_53H_54A_55F_67L_, Q9UKT9 (peptide)
chain: FECPICGHAFTQKGNLLRHIKL
- log2 fold change of degron read counts [1]: -2.37
- log2 fold change of degron read counts [2]: -2.63
- log2 fold change of degron read counts [3]: -1.62
- log2 fold change of degron read counts (compound: thalidomide): -1.53

B7: 46F_47S_49N_50I_52G_53A_54G_55F_67L_, Q9UKT9 (peptide)
chain: FSCNICGAGFTQKGNLLRHIKL
- log2 fold change of degron read counts [1]: 1.15
- log2 fold change of degron read counts [2]: 0.769
- log2 fold change of degron read counts [3]: 0.918
- log2 fold change of degron read counts (compound: thalidomide): 0.088

B8: 46F_47W_49E_50I_52G_53A_54T_55F_67L_, Q9UKT9 (peptide)
chain: FWCEICGATFTQKGNLLRHIKL
- log2 fold change of degron read counts [1]: 3.05
- log2 fold change of degron read counts [2]: 3.73
- log2 fold change of degron read counts [3]: 1.97
- log2 fold change of degron read counts (compound: thalidomide): 0.793

B9: 46F_47V_49E_50I_52G_53A_54T_55F_67L_, Q9UKT9 (peptide)
chain: FVCEICGATFTQKGNLLRHIKL
- log2 fold change of degron read counts [1]: 0.63
- log2 fold change of degron read counts [2]: 1.64
- log2 fold change of degron read counts [3]: 1.82
- log2 fold change of degron read counts (compound: thalidomide): 2.54

B10: 46F_47G_49E_50I_52G_53A_54T_55F_67L_, Q9UKT9 (peptide)
chain: FGCEICGATFTQKGNLLRHIKL
- log2 fold change of degron read counts [1]: 3.22
- log2 fold change of degron read counts [2]: 2.59
- log2 fold change of degron read counts [3]: 1.76
- log2 fold change of degron read counts (compound: thalidomide): 1.11

B11: 46F_47F_49E_50I_52G_53H_54I_55F_67L_, Q9UKT9 (peptide)
chain: FFCEICGHIFTQKGNLLRHIKL
- log2 fold change of degron read counts [1]: -0.448
- log2 fold change of degron read counts [2]: -0.503
- log2 fold change of degron read counts [3]: -0.957
- log2 fold change of degron read counts (compound: thalidomide): -1.04

B12: 46L_47N_49E_50I_52G_53F_54S_55C_67L_, Q9UKT9 (peptide)
chain: LNCEICGFSCTQKGNLLRHIKL
- log2 fold change of degron read counts [1]: 1.58
- log2 fold change of degron read counts [2]: -0.0234
- log2 fold change of degron read counts [3]: -0.0305
- log2 fold change of degron read counts (compound: thalidomide): 0.742

B13: 46L_47D_49E_50I_52G_53F_54S_55C_67L_, Q9UKT9 (peptide)
chain: LDCEICGFSCTQKGNLLRHIKL
- log2 fold change of degron read counts [1]: 0.356
- log2 fold change of degron read counts [2]: -1.04
- log2 fold change of degron read counts [3]: -1.04
- log2 fold change of degron read counts (compound: thalidomide): -0.00753

B14: 46L_47S_49E_50I_52G_53F_54S_55C_67L_, Q9UKT9 (peptide)
chain: LSCEICGFSCTQKGNLLRHIKL
- log2 fold change of degron read counts [1]: 2.75
- log2 fold change of degron read counts [2]: 2.53
- log2 fold change of degron read counts [3]: 1.7
- log2 fold change of degron read counts (compound: thalidomide): 1.8

B15: 46L_47A_49E_50I_52G_53F_54S_55C_67L_, Q9UKT9 (peptide)
chain: LACEICGFSCTQKGNLLRHIKL
- log2 fold change of degron read counts [1]: 3.41
- log2 fold change of degron read counts [2]: 2.96
- log2 fold change of degron read counts [3]: 0.73
- log2 fold change of degron read counts (compound: thalidomide): 1.55

B16: 46L_47H_49E_50I_52G_53F_54S_55C_67L_, Q9UKT9 (peptide)
chain: LHCEICGFSCTQKGNLLRHIKL
- log2 fold change of degron read counts [1]: 3.19
- log2 fold change of degron read counts [2]: 3.16
- log2 fold change of degron read counts [3]: 2.27
- log2 fold change of degron read counts (compound: thalidomide): 2.44

B17: 46L_47E_49E_50I_52G_53F_54S_55C_67L_, Q9UKT9 (peptide)
chain: LECEICGFSCTQKGNLLRHIKL
- log2 fold change of degron read counts [1]: 0.457
- log2 fold change of degron read counts [2]: -1.92
- log2 fold change of degron read counts [3]: 1.25
- log2 fold change of degron read counts (compound: thalidomide): 2.46

B18: 46L_47G_49E_50I_52G_53F_54S_55C_67L_, Q9UKT9 (peptide)
chain: LGCEICGFSCTQKGNLLRHIKL
- log2 fold change of degron read counts [1]: 1.24
- log2 fold change of degron read counts [2]: 0.532
- log2 fold change of degron read counts [3]: -0.284
- log2 fold change of degron read counts (compound: thalidomide): -0.251

B19: 46L_47R_49E_50I_52G_53F_54S_55C_67L_, Q9UKT9 (peptide)
chain: LRCEICGFSCTQKGNLLRHIKL
- log2 fold change of degron read counts [1]: 2.23
- log2 fold change of degron read counts [2]: 1.56
- log2 fold change of degron read counts [3]: 2.62
- log2 fold change of degron read counts (compound: thalidomide): 2.99

B20: 46L_47W_49E_50I_52G_53F_54S_55C_67L_, Q9UKT9 (peptide)
chain: LWCEICGFSCTQKGNLLRHIKL
- log2 fold change of degron read counts [1]: 3.66
- log2 fold change of degron read counts [2]: 3.79
- log2 fold change of degron read counts [3]: 3.08
- log2 fold change of degron read counts (compound: thalidomide): 1.89

B21: 46L_47V_49E_50I_52G_53F_54S_55C_67L_, Q9UKT9 (peptide)
chain: LVCEICGFSCTQKGNLLRHIKL
- log2 fold change of degron read counts [1]: 2.39
- log2 fold change of degron read counts [2]: 3.11
- log2 fold change of degron read counts [3]: 2.52
- log2 fold change of degron read counts (compound: thalidomide): 3.33

B22: 46L_47Q_49E_50I_52G_53F_54S_55C_67L_, Q9UKT9 (peptide)
chain: LQCEICGFSCTQKGNLLRHIKL
- log2 fold change of degron read counts [1]: 2.41
- log2 fold change of degron read counts [2]: 1.96
- log2 fold change of degron read counts [3]: 1.77
- log2 fold change of degron read counts (compound: thalidomide): 3.58

B23: 46L_47L_49E_50I_52G_53F_54S_55C_67L_, Q9UKT9 (peptide)
chain: LLCEICGFSCTQKGNLLRHIKL
- log2 fold change of degron read counts [1]: 1.68
- log2 fold change of degron read counts [2]: -0.0296
- log2 fold change of degron read counts [3]: 1.49
- log2 fold change of degron read counts (compound: thalidomide): 2.43

B24: 46F_47L_49D_50I_52G_53A_54C_55F_67L_, Q9UKT9 (peptide)
chain: FLCDICGACFTQKGNLLRHIKL
- log2 fold change of degron read counts [1]: -0.48
- log2 fold change of degron read counts [2]: -1.68
- log2 fold change of degron read counts [3]: 0.21
- log2 fold change of degron read counts (compound: thalidomide): -0.568

B25: 46F_47T_49N_50Q_52G_53R_54M_55F_67L_, Q9UKT9 (peptide)
chain: FTCNQCGRMFTQKGNLLRHIKL
- log2 fold change of degron read counts [1]: -2.42
- log2 fold change of degron read counts [2]: -2.23
- log2 fold change of degron read counts [3]: -3.36
- log2 fold change of degron read counts (compound: thalidomide): -2.15

B26: 46F_47K_49P_50V_52G_53A_54N_55F_67L_, Q9UKT9 (peptide)
chain: FKCPVCGANFTQKGNLLRHIKL
- log2 fold change of degron read counts [1]: -1.23
- log2 fold change of degron read counts [2]: -1.7
- log2 fold change of degron read counts [3]: -1.75
- log2 fold change of degron read counts (compound: thalidomide): -0.842

B27: 46F_47F_49N_50V_52G_53A_54S_55F_67L_, Q9UKT9 (peptide)
chain: FFCNVCGASFTQKGNLLRHIKL
- log2 fold change of degron read counts [1]: 0.714
- log2 fold change of degron read counts [2]: 1.8
- log2 fold change of degron read counts [3]: 0.537
- log2 fold change of degron read counts (compound: thalidomide): -0.573

B28: 46F_47W_49N_50V_52G_53A_54T_55F_67L_, Q9UKT9 (peptide)
chain: FWCNVCGATFTQKGNLLRHIKL
- log2 fold change of degron read counts [1]: -0.873
- log2 fold change of degron read counts [2]: 1.95
- log2 fold change of degron read counts [3]: 0.03
- log2 fold change of degron read counts (compound: thalidomide): -1.73
